ALOX12 inh: ALOX12 (human) lipoxygenase inhibition; P18054; purified 12hLO, xylenol orange hydroperoxide absorbance; Potency, µM (titrated, usually from 108 µM), inactives show top-dose activity change, negative = inhibition, usual class: inhibitors; 1.1% of 580,000 active; AID 1671190
Target sequence (P18054 whole entry, looked up): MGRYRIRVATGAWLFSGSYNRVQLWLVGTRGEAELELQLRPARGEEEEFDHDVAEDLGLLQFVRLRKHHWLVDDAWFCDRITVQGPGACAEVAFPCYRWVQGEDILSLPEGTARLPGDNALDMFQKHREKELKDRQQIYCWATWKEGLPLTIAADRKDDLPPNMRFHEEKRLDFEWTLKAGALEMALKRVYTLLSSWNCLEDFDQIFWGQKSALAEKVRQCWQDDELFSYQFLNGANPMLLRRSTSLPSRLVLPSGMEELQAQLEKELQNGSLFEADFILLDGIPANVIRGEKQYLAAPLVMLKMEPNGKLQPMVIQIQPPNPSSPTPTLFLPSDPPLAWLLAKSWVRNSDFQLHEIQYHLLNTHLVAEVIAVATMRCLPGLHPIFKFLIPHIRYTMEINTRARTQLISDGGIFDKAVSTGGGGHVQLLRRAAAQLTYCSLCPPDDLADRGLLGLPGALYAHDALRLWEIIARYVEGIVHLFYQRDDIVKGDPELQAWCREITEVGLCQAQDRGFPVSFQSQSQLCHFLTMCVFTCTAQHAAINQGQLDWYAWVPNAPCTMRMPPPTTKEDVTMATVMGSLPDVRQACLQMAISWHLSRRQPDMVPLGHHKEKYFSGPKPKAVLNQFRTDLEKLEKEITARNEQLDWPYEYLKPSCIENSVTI
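Purified human 12hLO (150 nM final) in 25 mM Hepes, 0.01% Triton X-100, pH 7.0 was preincubated 15 min at room temperature with compound. Then 40 uM arachidonic acid was added, 30 min. Hydroperoxide was read by Fe-XO absorbance ratio 573/405 nm.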
ELG1 repair inh: ELG1-dependent DNA repair inhibition | 2.3% of 330,000 active | Potency, µM (highest dose often 46.1 µM), for the others: at the top dose activity change, negative = inhibition, usual class: inhibitors | HEK293T ELG1-luciferase reporter, luminescence, 16 h; DNA damage induced by 5-fluorouridine; also: nearly all actives have a fitted effect of over 55% in size
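Step one: seed 2,000 cells per well. Step two: pin-transfer compound or DMSO alongside 5-fluorouridine. Step three: incubate 16 hr, 37 °C, 5% CO2. Step four: add ONE-Glo, wait 30 min, read luminescence.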
DT40 TDP1 no CPT: qHTS for Inhibitors of human tyrosyl-DNA phosphodiesterase 1 (TDP1): qHTS in cells in absence of CPT; DT40 Tdp1-/- hTDP1 cells, no CPT, ATP luminescence, 48 h; Potency, µM (highest dose often 46.2 µM), for the others: at the highest dose activity change, negative = growth inhibition, hits mostly inhibitors; 15% of 420,000 active; also: nearly all actives have a fitted effect of over 55% in size
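Chicken DT40 Tdp1-/- cells stably complemented with human TDP1 were seeded at 400 cells/well with DMSO in place of 20 nM camptothecin. After compound pinning, cells grew at least 48 hr at 37 °C; viability read by CellTiter-Glo luminescence.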
DT40 TDP1 CPT: growth inhibition of DT40 Tdp1-/-;hTDP1 cells with camptothecin (screen for TDP1 inhibitors) | chicken DT40 Tdp1-/-;hTDP1 cells + 20 nM CPT, ATP luminescence, 48 h | Potency, µM (doses to about 46.2 µM), for the others: top-dose activity change, negative = growth inhibition, hits mostly inhibitors | 12% of 420,000 active | AID 686979; also: nearly all actives have a fitted effect of over 55% in size
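Chicken DT40 Tdp1-/- cells complemented with human TDP1, 400 cells/well, exposed to compounds plus 20 nM camptothecin for at least 48 h at 37 C; viability read as ATP content by CellTiter-Glo luminescence.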
RORgamma inh: ROR gamma (mouse) transcription inhibition | Drosophila S2 Gal4-RORgamma UAS-luciferase reporter, 20 h | P51450 | Potency, µM (series often up to 53.6 µM), for the others: at the top dose activity change, negative = inhibition, usual class: inhibitors | 5.4% of 310,000 active; also: nearly all actives have a fitted effect of over 60% in size
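Drosophila Schneider cells stably carrying a metallothionein-driven Gal4 DBD–ROR gamma fusion and a UAS-Photinus luciferase reporter were exposed to compound for 1 hr, then induced with copper sulfate (700 uM final) for 20 hr at ambient temperature before luminescence reading.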
Gal4-VP16 FLuc: counter-screen for ROR gamma inhibitors: Gal4-VP16 reporter | Drosophila S2 Gal4-VP16 UAS-luciferase, luminescence, 20 h | Potency, µM (series often up to 53.6 µM), inactives show at the highest dose activity, negative = inhibition, hits mostly inhibitors | 3.5% of 310,000 active | AID 2546;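 also: Gal4-VP16 expression switched on by copper sulfate through the metallothionein promoter; nearly all actives have a fitted effect of over 50% in size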
An asterisk follows results filed as active; ! = a repeat was not active; [ ] = another dose, or the depositor's remark. Only some compounds are listed: those with a hit (about 15% of all), similar ones and a draw of the others. Calls follow the shape of the dose curve; as a rule, active = well fitted curve in the direction sought with a large enough effect; inconclusive = small, poorly fitted or top-dose-only effect, or another doubt; inactive = no such curve, though single readings can be large; an effect the other way counts as inactive or inconclusive. % is scaled to controls: 0 for no effect and ±100 for the full control effect; potency is read from the fitted curve at half-maximal effect.

`Fc1cccc(Nc2cc(-n3cccn3)ncn2)c1` gave ALOX12 inh -20%, ELG1 repair inh 3%, DT40 TDP1 no CPT 10µM*, DT40 TDP1 CPT 21µM*, RORgamma inh inconclusive and Gal4-VP16 FLuc inconclusive.
`CN1CC2(CCN(C(=O)Cn3c(=O)oc4ccccc43)CC2)CC1C(=O)N1CCOCC1` (stereo not drawn) gave ALOX12 inh 44%.
For CCN(CC)C(=O)CSc1nc(COc2ccccc2)nc2ccccc12 the results were ALOX12 inh 13%, ELG1 repair inh 23µM*, DT40 TDP1 no CPT inconclusive, DT40 TDP1 CPT -40%, RORgamma inh 8% and Gal4-VP16 FLuc -7%.
For CS(=O)(=O)c1ccc(C(=O)OCC(=O)N2CC(=O)Nc3ccccc32)cc1[N+](=O)[O-] the results were DT40 TDP1 no CPT 0.71µM* and DT40 TDP1 CPT 1.1µM*.
CCOc1ccc(NC(=O)CN(c2ccc(CC)cc2)S(=O)(=O)c2c(C)noc2C)cc1 was read as ALOX12 inh 9%, DT40 TDP1 no CPT 13µM* and DT40 TDP1 CPT 12µM*.
`COc1ccc(OC)c(CN2CCN(C(=O)c3cc(S(=O)(=O)Nc4ccccc4OC)ccc3C)CC2)c1` gave ALOX12 inh 2%, ELG1 repair inh 23µM*, DT40 TDP1 no CPT inconclusive, DT40 TDP1 CPT inconclusive, RORgamma inh 10% and Gal4-VP16 FLuc 1%.
For Cc1cc(C)n(Cc2ccc(C(=O)N3C[C@@H](Oc4cccnc4)C[C@H]3C(N)=O)o2)n1 the results were ALOX12 inh 29%.
Screening CCCCCn1c(CN2CCN(c3ccc(OC)cc3)CC2)nc2c1c(=O)[nH]c(=O)n2C returned ALOX12 inh -34%, DT40 TDP1 no CPT 23µM* and DT40 TDP1 CPT inconclusive.
Screening Cc1cccc2sc(NC(=O)c3ccc(OCC4CCCO4)cc3)nc12 (stereo not drawn) returned ALOX12 inh 3%, ELG1 repair inh 6%, DT40 TDP1 no CPT inconclusive, DT40 TDP1 CPT -92%, RORgamma inh -3% and Gal4-VP16 FLuc -12%[10 µM].
For Cc1nc2ccc(Br)cn2c1NC(C)(C)C the results were ALOX12 inh -21%, ELG1 repair inh -25%, DT40 TDP1 no CPT -23%, DT40 TDP1 CPT -20%, RORgamma inh 14µM* and Gal4-VP16 FLuc inconclusive.
For O=C(C1CCCCC1)N1C[C@@H](n2cc(-c3ccc(F)cc3)nn2)[C@H](O)C[C@@H]1c1ccc(Cl)cc1 the results were ALOX12 inh 9%, DT40 TDP1 no CPT 23µM* and DT40 TDP1 CPT 18µM*.
Screening Cc1c(C(=O)COC(=O)CCCNS(=O)(=O)c2cccs2)oc2ccccc12 returned ALOX12 inh -1%.
Screening CO[C@H]1C(=O)N(C2CCN(S(=O)(=O)c3cccnc3)CC2)[C@H]1c1ccncc1 returned ALOX12 inh 9%.
Screening CN1C/C(=C/c2ccncc2)C(=O)/C(=C/c2ccncc2)C1 returned ALOX12 inh 13%, ELG1 repair inh inconclusive, DT40 TDP1 no CPT -29%, DT40 TDP1 CPT inconclusive, RORgamma inh 13µM* and Gal4-VP16 FLuc 4µM*.
`CCn1c(=N)n(CC(=O)c2cccc([N+](=O)[O-])c2)c2ccccc21` gave ALOX12 inh -10%, ELG1 repair inh inconclusive, DT40 TDP1 no CPT 21µM*, DT40 TDP1 CPT inconclusive, RORgamma inh -25% and Gal4-VP16 FLuc -2%.
O=S(=O)(c1ccccc1C(F)(F)F)N1CCN(c2nc(-c3ccccc3)nc3ccccc23)CC1 was read as DT40 TDP1 no CPT 13µM* and DT40 TDP1 CPT inconclusive.
CCc1ccc(C(=O)c2cn(CC(=O)Nc3ccc4c(c3)OCO4)c3ccc(Cl)cc3c2=O)cc1 was read as ALOX12 inh -27%, DT40 TDP1 no CPT inconclusive and DT40 TDP1 CPT inconclusive.
Screening COc1ccc(-c2cc(C3CCN(C(=O)OC(C)(C)C)CC3)[nH]n2)cc1 returned ALOX12 inh -1%, ELG1 repair inh -20%, DT40 TDP1 no CPT inconclusive, DT40 TDP1 CPT inconclusive, RORgamma inh 44% and Gal4-VP16 FLuc -1%.
COC(CNc1nc(-c2ccccn2)nc2c1c(C)nn2C)c1cccs1 (stereo not drawn) was read as ALOX12 inh 23%.
O=C1c2ccccc2C(=O)C1Cc1cccc2ccccc12 was read as ALOX12 inh -29%, ELG1 repair inh -5%, DT40 TDP1 no CPT -27%, DT40 TDP1 CPT 14µM*, RORgamma inh 42% and Gal4-VP16 FLuc 0%.
`CN1C[C@@H](NS(=O)(=O)c2ccc(C#N)cc2)C[C@H]1c1nc(-c2cccnc2)no1` gave ALOX12 inh 36%[176 µM].
For CN(NS(=O)(=O)c1ccccc1)c1nc2ccccc2nc1C(F)(F)F the results were ALOX12 inh inconclusive, ELG1 repair inh -6%, DT40 TDP1 no CPT -18%, DT40 TDP1 CPT -17%, RORgamma inh -19% and Gal4-VP16 FLuc 7%.
`C=C(C)/C=N/NC(=S)Nc1ccc(S(=O)(=O)N2CCOCC2)cc1` gave ALOX12 inh inconclusive, ELG1 repair inh inconclusive, DT40 TDP1 no CPT -30%, DT40 TDP1 CPT 0%, RORgamma inh inconclusive and Gal4-VP16 FLuc inconclusive.
Screening CCc1nc(N2CCN(C(=S)NCCCOC)CC2)c2c3c(sc2n1)CCCC3 returned ALOX12 inh 0%, ELG1 repair inh inconclusive, DT40 TDP1 no CPT 16µM*, DT40 TDP1 CPT 16µM*, RORgamma inh 14µM* and Gal4-VP16 FLuc inconclusive.
`Cc1ccc(C(=O)c2c(NC(=O)CSc3nnc(N)s3)sc3c2CCCC3)cc1` gave ALOX12 inh inconclusive, ELG1 repair inh inconclusive, DT40 TDP1 no CPT inconclusive, DT40 TDP1 CPT inconclusive, RORgamma inh 21% and Gal4-VP16 FLuc -14%.
COc1ccc(C(=O)N/N=C/c2ccc3cccc(O)c3n2)cc1 was read as ALOX12 inh -9%, ELG1 repair inh inconclusive, DT40 TDP1 no CPT 5.2µM*, DT40 TDP1 CPT inconclusive, RORgamma inh 1.4µM* and Gal4-VP16 FLuc 4µM*.
`O=c1n(-c2ccncc2)nc2n1CCN(CC1CC1)C2` gave ALOX12 inh 1%[176 µM].
Cc1nc2c(o1)C(=O)c1ccccc1C2=Nc1ccccc1 was read as ALOX12 inh 0%, DT40 TDP1 no CPT 2.1µM* and DT40 TDP1 CPT 2.3µM*.
For Cn1ccnc1C(O)(c1ccccc1)c1ccccc1 the results were ALOX12 inh 0%, ELG1 repair inh inconclusive, DT40 TDP1 no CPT -2%, DT40 TDP1 CPT -12%, RORgamma inh 7% and Gal4-VP16 FLuc -6%.
O=C(Nc1ccc([C@@H](O)[C@H]2COCC(=O)N2Cc2ccccn2)cc1)c1cnccn1 was read as ALOX12 inh 28%[176 µM].
Screening O=C(Cn1c2ccccc2c(=O)c2ccccc21)Nc1ccccc1F returned ALOX12 inh inconclusive, ELG1 repair inh 17%, DT40 TDP1 no CPT inconclusive, DT40 TDP1 CPT 13µM*, RORgamma inh 14% and Gal4-VP16 FLuc -5%.
